Publication PMC5540273 (PLoS ONE, 2017)
Where two headings read alike, the source gives them in different places.

What was measured:
Details in all cases: n = 1
CDK4 = system: CDK4
CDK5 = system: CDK5
CDK7 = system: CDK7
CDK8 = system: CDK8
CDK9 = system: CDK9
CDKL1 = system: CDKL1
CDKL2 = system: CDKL2
CDKL3 = system: CDKL3
CDKL5 = system: CDKL5
CHEK1 = system: CHEK1
[1] = concentration: 1 μM, replicates: in singlicate
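Further: KINOMEscan kinase panel screen.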

Row | Compound | %Inh (CDK4; [1]) [%] | %Inh (CDK5; [1]) [%] | %Inh (CDK7; [1]) [%] | %Inh (CDK8; [1]) [%] | %Inh (CDK9; [1]) [%] | %Inh (CDKL1; [1]) [%] | %Inh (CDKL2; [1]) [%] | %Inh (CDKL3; [1]) [%] | %Inh (CDKL5; [1]) [%] | %Inh (CHEK1; [1]) [%] | %Inh (CDK4; 1 µM) [%] | %Inh (CDK5; 1 µM) [%] | %Inh (CDK7; 1 µM) [%] | %Inh (CDK8; 1 µM) [%] | %Inh (CDK9; 1 µM) [%] | %Inh (CDKL1; 1 µM) [%] | %Inh (CDKL2; 1 µM) [%] | %Inh (CDKL3; 1 µM) [%] | %Inh (CDKL5; 1 µM) [%] | %Inh (CHEK1; 1 µM) [%]
1 | NC(=O)c1nnc2ccccc2c1N | 0 | 0 | 14 | 26 | 15 | 44 | 1 | 17 | 9 | 0 |  |  |  |  |  |  |  |  |  | 
2 | CN1C(=O)C(Nc2ccc(Cl)c(C(=O)O)c2)=C(c2ccc(Cl)cc2)C1=O [SB-404290] | 47 | 0 | 0 | 0 | 0 | 1 | 13 | 0 | 16 | 0 |  |  |  |  |  |  |  |  |  | 
3 | O=C(Nc1n[nH]c2cc(-c3cccc(F)c3F)ccc12)C1CC1 [SB-733894] | 0 | 0 | 17 | 89 | 5 | 37 | 95 | 48 | 0 | 3 |  |  |  |  |  |  |  |  |  | 
4 | Cl.O=C(Nc1cccc(-c2nn3ncccc3c2-c2ccnc(Nc3cccnc3)n2)c1)c1c(F)cccc1F [GSK312879] | 0 | 0 | 0 | 0 | 0 | 1 | 19 | 0 | 0 | 12 |  |  |  |  |  |  |  |  |  | 
5 | Cc1cc(NCC(c2ccccc2)c2ccccc2)nc(NCc2ccc(C(F)(F)F)cc2)n1 [GW497681] | 0 | 0 | 0 | 28 | 0 | 0 | 12 | 0 | 0 | 0 |  |  |  |  |  |  |  |  |  | 
6 | CCCc1ccc(S(=O)(=O)NC2CCN(c3ccnc(Nc4ccc(F)cc4)n3)C2)cc1 (centres unmarked) [GSK1379715] | 0 | 0 | 0 | 0 | 0 | 13 | 38 | 0 | 0 | 6 |  |  |  |  |  |  |  |  |  | 
7 | Cc1ccc(NC(=O)Nc2cccc(C(F)(F)F)c2)cc1 [GSK955403] |  |  |  |  |  |  |  |  |  |  | 0 | 0 | 12 | 0 | 0 | 14 | 0 | 4 | 0 | 5
8 | COc1cc2nccc(Nc3ccc(NC(=O)c4ccc(C)cc4)c(O)c3)c2cc1OC.Cl [GW440132] | 35 | 0 | 75 | 33 | 0 | 4 | 13 | 0 | 0 | 0 |  |  |  |  |  |  |  |  |  | 
9 | Cl.Oc1ccc(-c2nc(-c3ccccc3)[nH]c2-c2ccncc2)cc1 [SB-428218] | 0 | 0 | 0 | 0 | 0 | 0 | 32 | 0 | 0 | 0 |  |  |  |  |  |  |  |  |  | 
10 | Cc1csc(-c2nc(Nc3ccncc3)c3ccccc3n2)n1 [GW869640] | 20 | 13 | 31 | 0 | 9 | 6 | 1 | 19 | 19 | 7 |  |  |  |  |  |  |  |  |  | 
11 | O=C(O)COc1ncnc2cc(-c3ccc4[nH]ncc4c3)sc12 | 0 | 45 | 30 | 4 | 0 | 11 | 0 | 13 | 17 | 0 |  |  |  |  |  |  |  |  |  | 
12 | Cc1ccc(-c2cc(-c3c[nH]nc3-c3ccccn3)ccn2)cc1 [GW684088] | 43 | 0 | 9 | 52 | 5 | 0 | 28 | 0 | 0 | 12 |  |  |  |  |  |  |  |  |  | 
13 | Nc1nc(-c2nccs2)c(-c2ccnc3ccccc23)s1 [GW693542] | 15 | 0 | 0 | 14 | 0 | 0 | 26 | 0 | 4 | 5 |  |  |  |  |  |  |  |  |  | 
14 | CC(=O)Nc1nc2cnc(Nc3cc(NC(=O)c4cccc(CCC#N)c4)ccc3C)nc2s1 | 2 | 12 | 39 | 5 | 0 | 0 | 29 | 0 | 4 | 0 |  |  |  |  |  |  |  |  |  | 
15 | CC1=C(C(=O)Nc2cc3cn[nH]c3cc2F)C(c2ccc(C(F)(F)F)cc2)CC(=O)N1 (centres unmarked) [GSK429286] | 11 | 0 | 0 | 18 | 0 | 0 | 4 | 0 | 10 | 7 |  |  |  |  |  |  |  |  |  | 
16 | COc1ccc(Nc2nccc(-c3cccc(NC(=O)c4cc5cc(F)ccc5[nH]4)c3)n2)cc1 [GSK1229782] | 48 | 1 | 4 | 56 | 0 | 12 | 30 | 0 | 0 | 0 |  |  |  |  |  |  |  |  |  | 
17 | Cc1ccccc1-n1cnc2c(N)ncnc21 [SKF-97510] | 0 | 0 | 0 | 0 | 0 | 14 | 0 | 39 | 0 | 5 |  |  |  |  |  |  |  |  |  | 
18 | CC(C)(C)c1ccc(C(=O)Nc2cn3cc(Cl)ccc3n2)cc1 | 0 | 18 | 0 | 7 | 0 | 19 | 0 | 0 | 0 | 0 |  |  |  |  |  |  |  |  |  | 
19 | Fc1cc(Cl)ccc1Nc1ccnc2cc(I)ccc12 [GW551191] | 23 | 0 | 0 | 7 | 0 | 0 | 21 | 0 | 3 | 0 |  |  |  |  |  |  |  |  |  | 
20 | CN(C)CCN(C)C(=O)c1cc(-c2ccncc2)c(-c2ccc(Cl)c(O)c2)o1.Cl.Cl [SB-710397] | 0 | 0 | 0 | 37 | 0 | 0 | 20 | 0 | 2 | 9 |  |  |  |  |  |  |  |  |  | 
